The whole screen tested about 16,000 compounds, of which about 5,800 (36%) were called active. Another 23% or so got no clear call; they are omitted. This is one part of the list. A number with no mark means an inactive call. Calls follow the shape of the dose curve; as a rule, active = well fitted curve in the direction sought with a large enough effect; inconclusive = small, poorly fitted or top-dose-only effect, or effect the other way; inactive = no such curve, though single readings can be large or run the other way.
% is scaled to controls: 0 for no effect and ±100 for the full control effect.

Chain of Cytochrome P450 2C19 (Homo sapiens) (P33261 whole entry, looked up): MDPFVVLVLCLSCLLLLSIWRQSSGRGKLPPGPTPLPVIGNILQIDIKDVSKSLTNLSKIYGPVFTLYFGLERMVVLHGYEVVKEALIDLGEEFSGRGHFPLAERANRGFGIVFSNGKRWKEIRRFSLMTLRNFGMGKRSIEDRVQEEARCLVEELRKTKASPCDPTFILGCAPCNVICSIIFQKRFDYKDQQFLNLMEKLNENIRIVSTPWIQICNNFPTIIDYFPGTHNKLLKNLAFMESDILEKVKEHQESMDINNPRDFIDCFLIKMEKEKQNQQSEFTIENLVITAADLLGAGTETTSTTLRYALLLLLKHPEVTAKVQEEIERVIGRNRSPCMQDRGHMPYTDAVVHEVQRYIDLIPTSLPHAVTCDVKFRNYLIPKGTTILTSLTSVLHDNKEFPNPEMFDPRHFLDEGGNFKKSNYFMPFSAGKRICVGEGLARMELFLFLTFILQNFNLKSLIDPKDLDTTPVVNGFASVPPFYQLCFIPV

The assay concerns the target Cytochrome P450 2C19 (Homo sapiens) (UniProt P33261). Description: Cytochrome panel assay with activity outcomes. The conditions noted are these: recombinant CYP, pro-luciferin dealkylation, luminescence, p450-cyp2c19; series mostly up to 57.1 µM; activity, negative = inhibition: at the top concentration.
In the case of `CO[C@H]1COC(=O)CCC[C@@H](C)[C@H](OC)COC(=O)[C@@H](C)NC(=O)C/C=C\[C@@H]1C`, the “activity, negative = inhibition” value is 31.3% [at 11.4 µM].
Take `COc1ccc(NS(=O)(=O)c2cc(-c3nnnn3C)ccc2OC)cc1`: the AC50 was 14.1 µM (active).
Consider `COC(=O)[C@@]1(Cc2ccccc2)[C@H]2c3cc(C(=O)N4CCCC4)n(Cc4ccsc4Br)c3C[C@H]2CN1C(=O)c1ccccc1`, for which the AC50 is 2.51 µM (active).
As to `COc1cccc([C@H]2Oc3ccc(OC)cc3/C(=N\O[C@@H]3O[C@H](COC(C)=O)[C@H](OC(C)=O)[C@H](OC(C)=O)[C@H]3OC(C)=O)[C@@H]2O)c1`, the “activity, negative = inhibition” value was 14.8% [at 11.4 µM].
Still for that read-out and setting: in the case of `CSc1nc(O)c(Cc2ccccc2)c(=O)[nH]1` it was -4.58%.
On to `O=C(O)c1cc2cc(OCc3ccccc3)ccc2[nH]1`, for which the “activity, negative = inhibition” value was -19.8%.
Regarding `CSc1nc2n(n1)C(c1cccc(F)c1)C(C(=O)Nc1ccc(C)cc1C)=C(C)N2` (centres undefined), the “activity, negative = inhibition” value was 21.6%.
On to `COc1cccc(Cn2c(=O)c(-c3cccs3)nc3cncnc32)c1`, for which the half-maximal activity concentration (AC50) was 5.01 µM (active).
Still for that read-out and setting: under `Cc1ccccc1C(=O)Oc1ccc(Br)cc1C(=S)N1CCCC1` stands 2.24 µM (active); under `COC(=O)[C@@H]1C[C@H]1[C@@H](NC(=O)c1cc(C)on1)c1ccccc1`, 15.8 µM (active).
In the case of `CN(C)CCn1nnnc1SCC1=C(C(=O)O)N2C(=O)[C@@H](NC(=O)Cc3csc(N)n3)[C@@H]2SC1`, the activity, negative = inhibition was 16.7% [at 25.6 µM].
On to `FC(F)(F)c1ccccc1-c1cc(NCc2cccs2)ncn1`, for which the AC50 was 0.794 µM (active).
The same measure, in the same setting: in the case of `COC(=O)C1=C(C)C(c2ccc(OC)cc2)NC(=S)N1` (centres undefined) it was 14.1 µM (active).
For `c1ccc(Nc2ncnc3ccc(-c4cccnc4)cc23)cc1`, the “activity, negative = inhibition” value is -45.8%.
With `CCOC(=O)c1cccc2c1-c1ccccc1/C2=N/O`, the AC50 is 7.94 µM (active).
Turning to `Cc1cccc(CNc2nc(-c3cccc(NS(C)(=O)=O)c3)nc3ccccc23)c1`, the AC50 is 2.51 µM (active).
Same read-out and setting: in the case of `O=C1NC(c2cccc([N+](=O)[O-])c2)=CCN1c1ccccc1O` it was 6.31 µM (active); in that of `CCOc1ccc(-n2c(SCC(=O)Nc3ccccc3C)n[nH]c2=O)cc1`, 5.62 µM (active); in that of `FC(F)(F)c1ccccc1-c1nc(N2CCOCC2)c2ccccc2n1`, 15.8 µM (active).
In the case of `CN(C)c1ncc2nc(CCc3ccccc3)c(=O)n(C3CC3)c2n1`, the half-maximal activity concentration (AC50) is 15.8 µM (active).
For the compound `CN(Cc1ccco1)c1nc(-c2ccc3c(c2)OCO3)nc2ccccc12`, the concentration at half-maximal activity (AC50) is 7.94 µM (active).
With `COC(=O)[C@@]1(Cc2ccccc2)[C@H]2c3cc(C(=O)N4CCCC4)n(Cc4cccc5ccccc45)c3C[C@H]2CN1C(=O)c1ccccc1`, the half-maximal activity concentration (AC50) is 2.51 µM (active).
`CN(C)c1ncc2nc(-c3cc(F)cc(F)c3)c(=O)n(Cc3ccc(F)cc3)c2n1`: the “activity, negative = inhibition” value was 36.3%.
The same measure, in the same setting: in the case of `CC(C)(C)C(=O)NC(=C(Cl)Cl)P(=O)(O)O` it was -39.2%.
For `COc1cccc(Cn2c(=O)c(-c3ccccc3)nc3cnc(N4CCN(C)CC4)nc32)c1`, the “activity, negative = inhibition” value was -13.9%.
As to `COc1cccc(Nc2ncc3nc(CCc4ccccc4)c(=O)n(Cc4cccs4)c3n2)c1`, the “activity, negative = inhibition” value is -7.96%.
Take `COC(=O)c1[nH]c2cc(OC)ccc2c1NC(=O)c1nonc1C`: the “activity, negative = inhibition” value is -15%.
As to `OCCN1CCN(CCOc2cccc(Cl)c2)CC1`, the “activity, negative = inhibition” value was 28.5%.
Same read-out and setting: under `COc1ccc(/C=C(\C#N)C(N)=O)c(OC)c1` stands 6.18% [at 11.4 µM].
As to `Cc1cc([C@](C)(N)C(=O)O)ccc1P(=O)(O)O`, the “activity, negative = inhibition” value is 0.228%.
As for `C=CCN=C1CC(C)(C)CC(=O)/C1=C(\O)c1ccccc1`, the half-maximal activity concentration (AC50) was 25.1 µM (active).
On to `COc1ccccc1N1CCN(CCCCNS(=O)(=O)c2cccc3c(N(C)C)cccc23)CC1`, for which the AC50 is 0.501 µM (active).
As to `C[C@@H](C1=C(CCN(C)C)Cc2ccccc21)c1ccccn1`, the AC50 is 2.51 µM (active).
For the compound `O=C(c1cnccn1)N1CCC2(CC1)CN(Cc1nccs1)C2`, the “activity, negative = inhibition” value was 30.2%.
Same read-out and setting: under `NC(=O)c1ncn([C@@H]2O[C@@H](CO)[C@@H](O)[C@H]2O)c1O` stands 20.9%.
Take `N.N.O=C(O)C1(C(=O)O)CCC1.[Pt]`: the AC50 was 3.98 µM (active).
Still for that read-out and setting: in the case of `CCOc1ccc(C2=Nn3c(nnc3-c3ccco3)SC2)cc1` it was 3.16 µM (active).
As for `O=C1OC2CC3CC1CC(O)(C3)C2` (centres undefined), the “activity, negative = inhibition” value is -19.6%.
With `COc1cc(/C=N/O)cc(Br)c1OCc1ccc(Cl)cc1`, the half-maximal activity concentration (AC50) was 1.58 µM (active).
Same read-out and setting: in the case of `Cc1ccccc1Oc1ncnc2oc(-c3ccccc3)cc12` it was 3.98 µM (active).
Turning to `Cc1ccc(C)c(NC(=O)C2CC3c4ccccc4C2c2ccccc23)c1` (centres undefined), the AC50 is 20 µM (active).
For `FC(F)(F)c1ccccc1-c1cncnc1NCCc1cnc[nH]1`, the half-maximal activity concentration (AC50) was 0.01 µM (active).
Consider `O=C(CSc1nc2ccccc2o1)NC(=O)NCc1ccccc1`, for which the AC50 was 3.55 µM (active).
On the same count and under the same terms, in the case of `Cc1nc(NCc2ccco2)c2c3c(sc2n1)CCC3` it was 10 µM (active).
Turning to `NS(=O)(=O)c1cc(Cl)c(Cl)c(S(N)(=O)=O)c1`, the activity, negative = inhibition was 26.8% [at 25.6 µM].
With `NN(CC(=O)O)CC(=O)O`, the activity, negative = inhibition was 14.5% [at 11.4 µM].
Still for that read-out and setting: under `O=C(CCNC(=O)Cn1ccc2ccccc2c1=O)NCCCN1CCN(c2ccc(F)cc2)CC1` stands -10.9%.
In the case of `O=C(NNC(=O)c1ccccc1O)c1ccc(Cl)cc1`, the “activity, negative = inhibition” value is -20.8%.
On to `CNC(=S)N1CCN(c2ccccc2OC)CC1`, for which the AC50 was 7.08 µM (active).

The record behind these values is PubChem BioAssay AID1851 (National Center for Advancing Translational Sciences (NCATS), 2009).
